This is part of a sample that, as a whole, favours compounds with a hit. Of some 79,000 tested, about 15% had one in any assay. Cut-off read from the data, not from the text of the source: active = growth inhibition above about 70%; inactive = the rest. Where a SMILES comes first, the peptide text is derived from it. [ ]: non-standard residue; d: D form. ξ: configuration not given here. ξF = NC(Cc1ccccc1)C(=O)O
Assays:
[1] = NCI Yeast Anticancer Drug Screen. Data for the rad50 strain (AID 155);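 note: 0% = growth of vehicle-only cultures of the same strain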; details: S. cerevisiae rad50 strain growth inhibition; at 50.0 µM; hits give high values
How it was run: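 Readout: growth inhibition relative to vehicle-treated cultures. Compound exposure was carried out in a genetically defined yeast strain deficient in DNA damage repair.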

[2] = NCI Yeast Anticancer Drug Screen. Data for the mec2-1 strain (AID 157); details: S. cerevisiae mec2-1 strain, at 50.0 µM, hits give high values
How it was run: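 Strain: mec2-1 (DNA repair/cell cycle alteration). Compound exposure, then growth measured; inhibition expressed relative to vehicle.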

[3] = NCI Yeast Anticancer Drug Screen. Data for the mlh1 rad18 strain (AID 175); details: S. cerevisiae mlh1 rad18 strain growth inhibition; at 50.0 µM; hits give high values
How it was run: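 Read-out is yeast growth inhibition, calculated against vehicle-only controls. The compound was applied to a strain engineered with DNA damage repair alterations.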

Measured: growth inhibition

CS(=O)(=O)c1ccc(NN)c(S(C)(=O)=O)c1
inactive: [1] -9.4% | [2] -10.3% | [3] 11.8%

CCN(CC)c1ccc(N=Cc2ccccc2S(=O)(=O)O)cc1
inactive: [1] 0.9% | [2] -11.4% | [3] 34%

ClCCOC(OCCCl)OCCCl
inactive: [1] -7.4% | [2] -28.3% | [3] 4.85%

NC(CCC(=O)OCc1ccccc1)C(=O)OCc1ccccc1 (centres undefined)
inactive: [1] -0.95% | [2] -14.3% | [3] 9.25%

O=C(O)/C=C/C(=O)Nc1cc(Cl)ccc1Cl
inactive: [1] 9.6% | [2] 12.1% | [3] 24.6%

COc1ccc(NC(=S)N(C)C)cc1
inactive: [1] 19.5% | [2] -11% | [3] 3.1%

CCN(CC)CCCOC(=O)N(Cc1ccc(Cl)cc1)C1CC1
inactive: [1] 51.2% | [2] 12.8% | [3] 46.6%

CCOc1cccc(/C=C2\N=C(c3ccccc3)OC2=O)c1
inactive: [1] 4.35% | [2] 25% | [3] 10.9%

O=C1NC(C2CC3C=CC2C3)Nc2ccccc21 (centres undefined)
inactive: [1] 6.75% | [2] 0.8% | [3] 2.7%

COc1cccc(/C=C/C(=O)c2ccc(Cl)cc2)c1OC
inactive: [1] 27% | [2] 30.1% | [3] 16.2%

O=[N+]([O-])c1cccc(C=Nc2cccc(C(F)(F)F)c2)c1
inactive: [1] 6.95% | [2] 4.35% | [3] -12.2%

C[Si](C)(CCl)N[Si](C)(C)CCl
inactive: [1] -23.6% | [2] -33.9% | [3] -6.1%

O=C(NNCN1C(=O)c2ccccc2C1=O)c1ccccc1
inactive: [1] -13.8% | [2] -15.7% | [3] -4.7%

N#[N+]c1ccc2c(S(=O)(=O)O)cccc2c1O
inactive: [1] -17.9% | [2] -16.2% | [3] -25.7%

O=c1oc(-c2cccc([N+](=O)[O-])c2)nc2ccccc12
inactive: [1] 4.4% | [2] -10.2% | [3] 4.8%

C=CCOc1cccc(OCC=C)c1C
inactive: [1] -14.9% | [2] -20% | [3] -3.9%

Cc1ccc2nc3c(nc2c1)-c1cccc2cccc-3c12
inactive: [1] -18.6% | [2] -43% | [3] -12.4%

O=[N+]([O-])c1cc([N+](=O)[O-])c2nc3ccccn3c2c1
inactive: [1] -1.85% | [2] -43.9% | [3] -11.7%

CCN(CC)CCN(C)CC(=O)Nc1ccccc1C
inactive: [1] 1.9% | [2] 6.3% | [3] 38.4%

O=C(CCCCCCCCCCBr)OCc1ccccc1
inactive: [1] -34.2% | [2] -40% | [3] 5.9%

COc1cc(/C=N\Nc2ccccc2[N+](=O)[O-])cc(OC)c1OC
inactive: [1] -11.4% | [2] -25.4% | [3] -12.9%

NC(Cc1ccccc1)C(=O)NCC(=O)NCC(=O)O (stereo not drawn) (H-[ξF]-Gly-Gly-OH)
inactive: [1] 13% | [2] -1.35% | [3] 4.55%

COc1ccc(/C=C/C(=O)c2ccc(Cl)cc2)c(OC)c1
inactive: [1] 20.5% | [2] -11.9% | [3] 8.75%

CCCN1CCc2cc(OC)c(OC)cc2C1Cc1ccc(OC)c(OC)c1 (centres undefined)
inactive: [1] -13.8% | [2] -0.2% | [3] -5.7%

CC(C)CC(Br)C(=O)NC(CC(C)C)C(=O)O (centres undefined)
inactive: [1] -26.2% | [2] -27.9% | [3] -23.2%

COC(=O)c1ccc2oc(=O)cc(C)c2c1O
inactive: [1] -7.6% | [2] -7.75% | [3] 11.7%

NC(=O)C(c1ccccc1)N1CCCC1 (centres undefined)
inactive: [1] 2.05% | [2] -17.9% | [3] -0.55%

Nc1ccccc1SC1CC(=O)N(c2ccccc2Cl)C1=O (centres undefined)
inactive: [1] -18.4% | [2] -33.1% | [3] -6.5%

CN(Cc1ccccc1)Cc1ccccc1
inactive: [1] 8.4% | [2] -3.9% | [3] 14.7%

CCCCCCC(C/C=C\CCCCCCCC(=O)OC)OC(C)=O (centres undefined)
inactive: [1] -10.2% | [2] -16.7% | [3] -4.5%

CCOc1ccc(Br)cc1C=O
inactive: [1] 54.2% | [2] 17.4% | [3] 45.1%

Cc1cc(CSC(=N)N)c(C)cc1CSC(=N)N
inactive: [1] -12.1% | [2] -39.6% | [3] -7.5%

COc1cc(/C=N/N2CCCCC2)cc(OC)c1OC
inactive: [1] -19% | [2] -16.6% | [3] -21.8%

CCCCCCCCCCCC(=O)CCCCC
inactive: [1] -29.5% | [2] -17.1% | [3] -29.4%

Oc1ccccc1C=Nc1ccccc1C(F)(F)F
inactive: [1] -7.3% | [2] -19.9% | [3] 25.2%

O=C1c2ccccc2C(=O)N1CNc1ccc(Cl)cn1
inactive: [1] -18.9% | [2] -43.9% | [3] -24.6%

CCCOC(=O)C(=O)C(C#N)c1ccccc1 (centres undefined)
inactive: [1] 21.1% | [2] -0.35% | [3] 16.9%

NS(=O)(=O)c1ccc(NC(=O)/C=C/C(=O)O)cc1
inactive: [1] -11.9% | [2] -10.4% | [3] -4%

O=C(O)c1ccccc1Oc1ccccc1C(=O)O
inactive: [1] -8.75% | [2] -22.9% | [3] -22.6%

C[N+]12CCC34c5ccccc5NC3C3C(CC(=O)[O-])OCC=C(C1)C3CC42 (centres undefined)
inactive: [1] -7.55% | [2] -45% | [3] -31%

N#C/C(=C1C=C(Br)/C(=N\O)C=C\1Cl)c1ccc(Cl)cc1
inactive: [1] 30.9% | [2] 4.55% | [3] 27.7%

Nc1ccccc1SC1CC(=O)N(c2cccc3ccccc23)C1=O (centres undefined)
inactive: [1] -19.6% | [2] -7.6% | [3] -12.8%

CCOC(=O)C(C#N)N=Nc1ccccc1 (centres undefined)
inactive: [1] 10.2% | [2] -7% | [3] 10.2%

COc1ccc(/C=N\NC(=O)OC(C)(C)C)c(OC)c1OC
inactive: [1] -23.8% | [2] -33.4% | [3] -24.4%

COc1ccc(CCN2C(=O)CSC2=S)cc1OC
inactive: [1] -14% | [2] -17.4% | [3] -2.6%

Cc1cccc(NNC(=S)Nc2ccccc2)c1
inactive: [1] 18.1% | [2] -14.8% | [3] 5.05%

Clc1cccc(Cl)c1Br
inactive: [1] 7.45% | [2] -26.2% | [3] 16.9%

COC(=O)CCNCc1ccccc1
inactive: [1] -7.25% | [2] -41.6% | [3] 10.4%

COc1cc(/C=N\NC(=O)OC(C)(C)C)cc(OC)c1OC
inactive: [1] 6.25% | [2] -17.4% | [3] 10.5%

Clc1ccc(C(c2cccs2)N2CCNCC2)cc1 (centres undefined)
inactive: [1] 5.45% | [2] -2.75% | [3] 5.35%

CCCCCCCCOC(=O)C(=O)C(C#N)c1ccccc1 (centres undefined)
inactive: [1] 6.95% | [2] 6.3% | [3] 10.2%

CCC(C)NCCNCCNC(C)CC (centres undefined)
inactive: [1] -9% | [2] -11.1% | [3] 0.8%

CC(=O)c1cccc(OCc2ccccc2)c1
inactive: [1] 6.4% | [2] 2.75% | [3] 8.4%

Cc1ccc(NC(=S)NCCO)cc1
inactive: [1] -25.4% | [2] -41.8% | [3] -13.6%

c1cc[n+](CCNCC[n+]2ccccc2)cc1
inactive: [1] 8.55% | [2] -7.75% | [3] 36.6%

O=C1OC(=O)C2C1OC1C(=O)OC(=O)C12 (centres undefined)
inactive: [1] -35.6% | [2] -33.1% | [3] -28.1%

CCCCCCCC/C=C\CCCCCCCCOC(N)=O
inactive: [1] -30.7% | [2] -26.8% | [3] -17.1%

NC(=O)NC(CCCN=C(N)N)C(=O)O (centres undefined)
inactive: [1] -21.4% | [2] -36.3% | [3] -36.1%

Clc1nc(Oc2ccccc2)nc(-c2cn(-c3ccccc3)c3ccccc23)n1
inactive: [1] 2.05% | [2] -12.6% | [3] -6.35%

COc1ccc(/C=N/N2C(=O)c3ccccc3C2=O)cc1OC
inactive: [1] 21% | [2] 1.2% | [3] 6.3%

Cc1cc(Cl)ccc1NCN1C(=O)c2ccccc2C1=O
inactive: [1] -6.8% | [2] -8.9% | [3] 15.8%

CC1CCN(c2ccc([N+](=O)[O-])cc2)CC1
inactive: [1] -17.6% | [2] -29.9% | [3] -9.05%

CCOC(=O)c1nc2cc(C)c(C)cc2[nH]c1=O
inactive: [1] 5.45% | [2] -5.4% | [3] -1.85%

O=C(N/N=C/c1ccc2c(c1)CCC2)c1cc2ccccc2cc1O
inactive: [1] 2.55% | [2] -8.15% | [3] 7.2%

CN(C)c1ccc(P(c2ccc(N(C)C)cc2)c2ccc(N(C)C)cc2)cc1
inactive: [1] -17.2% | [2] -15.3% | [3] -25.2%

CC(C)Oc1ccc(C(=O)NS(=O)(=O)c2ccc(N)cc2)cc1
inactive: [1] -25% | [2] -32.5% | [3] -8.4%

O=S(=O)(O)c1ccc(-c2ccccc2)cc1
inactive: [1] -0.4% | [2] -16.1% | [3] -5.4%

CCOC(=O)CN1C(=O)C(=O)c2ccccc21
inactive: [1] 18.9% | [2] 5.3% | [3] 24.4%
